Results filed as inconclusive are left out. Calls of active or inactive are those of the source. Calls follow the shape of the dose curve; as a rule, active = well fitted curve in the direction sought with a large enough effect in the repeat runs; inconclusive = weak or mixed curves; inactive = no such curve, though single readings can be large; an effect the other way counts as inactive or inconclusive.
Legend:
[1] = qHTS RealTime-Glo MT Cell Viability Assay in HEK293 cells - 16 hour (AID 1224872); also: nearly all actives have a fitted effect of over 50% in size; also: potency is read from the fitted curve at half-maximal effect; as to activity change, negative = cytotoxicity: top concentration of the series differs between compounds
Outline: (§1)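 Cells + reagent dispensed (600 cells/well, HEK293) → 5 h at 37 C/5% CO2 → 23 nL compound in DMSO pinned → 40 h at 37 C → luminescence read at 0, 8, 16, 24, 32, 40 h.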

[2] = qHTS RealTime-Glo MT Cell Viability Assay in HepG2 cells - 8 hour (AID 1224873); also: nearly all actives have a fitted effect of over 55% in size
Outline: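 HepG2 cells (600/well) mixed with RealTime-Glo MT reagent, settled 5 h at 37 C/5% CO2 before compound addition. Nonlytic NanoLuc luminescence from viable-cell prosubstrate reduction read repeatedly during 40 h treatment at 37 C.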

[3] = qHTS RealTime-Glo MT Cell Viability Assay in HEK293 cells - 40 hour (AID 1224874); details: RealTime-Glo luminescence; max response: hits give low values; also: nearly all actives have a fitted effect of over 50% in size; also: potency is read from the fitted curve at half-maximal effect
Outline: (§2)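 Luminescence, which tracks viable cell number through reduction of the prosubstrate to a NanoLuc substrate, was read over continuous 37 C culture. Cells (600/well) were premixed with reagent and rested 5 h before 23 nL of compound in DMSO was pinned.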

[4] = A CellTox Green Cytotoxicity Assay to monitor cytotoxicity in HEK293 cells - 24 hour (AID 1224875); also: nearly all actives have a fitted effect of over 45% in size; also: potency is read from the fitted curve at half-maximal effect; as to activity change: series mostly up to about 77 µM
Outline: (§3)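 Fluorescence from a DNA-binding dye excluded by viable cells was measured repeatedly in the same HEK293 wells (600 cells/well) during continuous compound exposure at 37 C. Each assay gives one read point: 0, 8, 16, 24, 32 or 40 h.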

[5] = A CellTox Green Cytotoxicity Assay to monitor cytotoxicity in HepG2 cells - 16 hour (AID 1224876); also: nearly all actives have a fitted effect of over 45% in size
Outline: (§4)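 Real-time cytotoxicity: fluorescence of a cell-impermeant cyanine dye binding DNA of dead HepG2 cells, measured repeatedly (0–40 h) during compound exposure at 37 C. Cells seeded 600/well with reagent, dosed after 5 h.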

[6] = qHTS RealTime-Glo MT Cell Viability Assay in HepG2 cells - 32 hour (AID 1224877); also: nearly all actives have a fitted effect of over 55% in size
Outline: (§5)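 Real-time, nonlytic viability: 600 HepG2 cells/well mixed with NanoLuc enzyme plus prosubstrate; 5 h settle, compound (DMSO) added by pintool; luminescence monitored over 40 h at 37 C.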

[7] = A CellTox Green Cytotoxicity Assay to monitor cytotoxicity in HepG2 cells - 24 hour (AID 1224878); also: nearly all actives have a fitted effect of over 45% in size
Outline: as §4

[8] = A CellTox Green Cytotoxicity Assay to monitor cytotoxicity in HepG2 cells - 40 hour (AID 1224879); also: nearly all actives have a fitted effect of over 40% in size; also: potency is read from the fitted curve at half-maximal effect
Outline: as §4

[9] = qHTS RealTime-Glo MT Cell Viability Assay in HEK293 cells - 0 hour (AID 1224880); also: top concentration of the series differs between compounds; nearly all actives have a fitted effect of over 45% in size
Outline: as §2

[10] = A CellTox Green Cytotoxicity Assay to monitor cytotoxicity in HEK293 cells - 32 hour (AID 1224881); also: nearly all actives have a fitted effect of over 40% in size; also: potency is read from the fitted curve at half-maximal effect
Outline: as §3

[11] = A CellTox Green Cytotoxicity Assay to monitor cytotoxicity in HepG2 cells - 0 hour (AID 1224882); also: nearly all actives have a fitted effect of over 35% in size
Outline: as §4

[12] = A CellTox Green Cytotoxicity Assay to monitor cytotoxicity in HepG2 cells - 32 hour (AID 1224883); also: nearly all actives have a fitted effect of over 50% in size; also: potency is read from the fitted curve at half-maximal effect
Outline: as §4

[13] = A CellTox Green Cytotoxicity Assay to monitor cytotoxicity in HEK293 cells - 8 hour (AID 1224884); also: nearly all actives have a fitted effect of over 35% in size; also: potency is read from the fitted curve at half-maximal effect
Outline: as §3

[14] = qHTS RealTime-Glo MT Cell Viability Assay in HepG2 cells - 16 hour (AID 1224885); also: nearly all actives have a fitted effect of over 50% in size
Outline: as §5

[15] = qHTS RealTime-Glo MT Cell Viability Assay in HEK293 cells - 24 hour (AID 1224886); also: nearly all actives have a fitted effect of over 50% in size; also: potency is read from the fitted curve at half-maximal effect; as to activity change, negative = cytotoxicity: top concentration of the series differs between compounds
Outline: as §1

[16] = qHTS RealTime-Glo MT Cell Viability Assay in HEK293 cells - 8 hour (AID 1224887)
Outline: as §2

[17] = qHTS RealTime-Glo MT Cell Viability Assay in HepG2 cells - 0 hour (AID 1224889); also: nearly all actives have a fitted effect of over 50% in size
Outline: as §5

[18] = A CellTox Green Cytotoxicity Assay to monitor cytotoxicity in HepG2 cells - 8 hour (AID 1224890); also: nearly all actives have a fitted effect of over 45% in size
Outline: as §4

[19] = A CellTox Green Cytotoxicity Assay to monitor cytotoxicity in HEK293 cells - 16 hour (AID 1224888); also: nearly all actives have a fitted effect of over 35% in size
Outline: as §3

[20] = A CellTox Green Cytotoxicity Assay to monitor cytotoxicity in HEK293 cells - 40 hour (AID 1224871); also: nearly all actives have a fitted effect of over 45% in size; also: potency is read from the fitted curve at half-maximal effect
Outline: as §3
% is scaled to controls: 0 for no effect and ±100 for the full control effect.

Clc1cccc(SC2CCNCC2)n1
inactive: Potency [1] | Potency [2] | max response [3] 1.39% | Potency [4] | Potency [5] | Potency [6] | Potency [7] | Potency [8] | Potency [9] | Potency [10] | Potency [11] | Potency [12] | Potency [13] | Potency [14] | Potency [15] | Potency [16] | Potency [17] | Potency [18]

C#CCOC(C(=O)OCCN(C)C)(c1ccccc1)c1ccccc1
inactive: Potency [1] | Potency [2] | max response [3] -21.3% | Potency [4] | Potency [5] | Potency [6] | Potency [7] | Potency [8] | Potency [9] | Potency [10] | Potency [11] | Potency [12] | Potency [13] | Potency [14] | Potency [15] | Potency [16] | Potency [19] | Potency [17] | Potency [18]

COC(=O)C(Cl)C(=O)OC
inactive: Potency [1] | Potency [2] | max response [3] -20.1% | Potency [4] | Potency [5] | Potency [6] | Potency [7] | Potency [8] | Potency [9] | Potency [10] | Potency [11] | Potency [12] | Potency [13] | Potency [14] | Potency [15] | Potency [16] | Potency [19] | Potency [18]

O=C(NC(=O)c1c(F)cccc1F)Nc1ccc(OC(F)(F)C(F)OC(F)(F)F)c(Cl)c1 (configuration not stated)
inactive: Potency [1] | Potency [2] | max response [3] -1.18% | Potency [4] | Potency [5] | Potency [6] | Potency [7] | Potency [8] | Potency [9] | Potency [10] | Potency [11] | Potency [12] | Potency [13] | Potency [14] | Potency [15] | Potency [16] | Potency [17] | Potency [18]

O=C(NCc1cccnc1)Nc1ccc([N+](=O)[O-])cc1
inactive: Potency [2] | Potency [4] | Potency [5] | Potency [6] | Potency [7] | Potency [8] | Potency [9] | Potency [10] | Potency [11] | Potency [12] | Potency [13] | Potency [14] | Potency [16] | Potency [19] | Potency [18]
active: Potency [1] 49 µM | Potency [3] 54.9 µM | Potency [15] 49 µM

O=C1c2ccccc2C(=O)C1C(=O)C(c1ccccc1)c1ccccc1
inactive: Potency [1] | Potency [2] | max response [3] 3.22% | Potency [4] | Potency [5] | Potency [6] | Potency [7] | Potency [8] | Potency [10] | Potency [11] | Potency [12] | Potency [13] | Potency [14] | Potency [15] | Potency [16] | Potency [19] | Potency [18]

CO/C=C(/C(=O)OC)c1ccccc1COc1cccc(C(F)(F)F)n1
inactive: Potency [4] | Potency [5] | Potency [6] | Potency [7] | Potency [8] | Potency [9] | Potency [11] | Potency [12] | Potency [14] | Potency [19] | Potency [17] | Potency [18]
active: Potency [20] 3.89 µM | Potency [3] 6.16 µM

ClCc1cccc(Cl)c1
inactive: Potency [1] | Potency [2] | max response [3] -0.225% | Potency [4] | Potency [5] | Potency [6] | Potency [7] | Potency [8] | Potency [9] | Potency [10] | Potency [11] | Potency [12] | Potency [13] | Potency [14] | Potency [15] | Potency [16] | Potency [19] | Potency [17] | Potency [18]

CO[C@@H]1[C@H](OC(=O)NC(=O)CCl)CC[C@]2(CO2)[C@H]1[C@@]1(C)O[C@@H]1CC=C(C)C
inactive: activity change, negative = cytotoxicity [1] 13.2% [at 15.8 µM] | viability change, negative = cytotoxic [2] -0.3% [at 15.8 µM] | max response [3] 1.55% | activity change [4] -10.2% [at 15.8 µM, hits give high values] | cytotoxicity increase [5] -3.75% [at 15.8 µM] | activity change, negative = cytotoxic [6] 1.26% [at 15.8 µM] | cytotoxicity [7] -1.01% [at 15.8 µM] | cytotoxicity increase [8] -2% [at 15.8 µM] | activity change, negative = cytotoxicity [9] 1.11% [at 15.8 µM] | cytotoxicity increase [10] -3.65% [at 15.8 µM] | cytotoxicity [11] 1.46% [at 15.8 µM] | cytotoxicity increase [12] -1.39% [at 15.8 µM] | cytotoxicity increase [13] -6.32% [at 15.8 µM] | activity change, negative = cytotoxic [14] 1.78% [at 15.8 µM] | activity change, negative = cytotoxicity [15] 14.6% [at 15.8 µM] | activity change, negative = cytotoxicity [16] 6.68% [at 15.8 µM] | activity change [19] -10.6% [at 15.8 µM, hits give high values] | cytotoxicity increase [18] -1.9% [at 15.8 µM]

O=S(=O)(O)C(F)(F)C(F)(F)C(F)(F)C(F)(F)F
inactive: Potency [20] | Potency [2] | Potency [4] | Potency [6] | Potency [7] | Potency [8] | Potency [10] | Potency [12] | Potency [13] | Potency [14] | Potency [17] | Potency [18]

O=S(=O)(Cl)c1ccccc1
inactive: Potency [1] | Potency [2] | max response [3] 11.8% | Potency [4] | Potency [5] | Potency [6] | Potency [7] | Potency [8] | Potency [9] | Potency [10] | Potency [11] | Potency [12] | Potency [13] | Potency [14] | Potency [15] | Potency [16] | Potency [19] | Potency [17] | Potency [18]

CCN(C)N=O
inactive: Potency [1] | Potency [2] | max response [3] 2.13% | Potency [4] | Potency [5] | Potency [6] | Potency [7] | Potency [8] | Potency [9] | Potency [10] | Potency [11] | Potency [12] | Potency [13] | Potency [14] | Potency [15] | Potency [16] | Potency [17] | Potency [18]

O=C(O)C1(c2ccc3c(c2)OC[C@H](Cc2ccc(-c4ccccc4)cc2)[C@H]3O)CCCC1
inactive: Potency [2] | Potency [6] | Potency [11] | Potency [14] | Potency [17] | Potency [18]
active: Potency [4] 38.9 µM | Potency [8] 49 µM | Potency [10] 34.7 µM | Potency [12] 43.6 µM | Potency [13] 19.5 µM

N#C/C(N)=C(/N)C#N
inactive: Potency [1] | Potency [2] | max response [3] 0.894% | Potency [4] | Potency [5] | Potency [6] | Potency [7] | Potency [8] | Potency [10] | Potency [11] | Potency [12] | Potency [13] | Potency [14] | Potency [15] | Potency [16] | Potency [19] | Potency [18]

NS(=O)(=O)C(F)(F)C(F)(F)C(F)(F)C(F)(F)C(F)(F)C(F)(F)C(F)(F)C(F)(F)F
inactive: Potency [1] | Potency [2] | max response [3] -4.36% | Potency [4] | Potency [5] | Potency [6] | Potency [9] | Potency [10] | Potency [11] | Potency [13] | Potency [14] | Potency [15] | Potency [16] | Potency [19] | Potency [17] | Potency [18]
